# Bioassay records from PubChem.
# 12-LOX inh: inhibitors of human 12S-lipoxygenase ALOX12; hit rate 1.1% among 580,000; Potency, µM (doses to about 108 µM), without a hit: top-dose activity change, negative = inhibition, hits mostly inhibitors; P18054; purified 12hLO, xylenol orange hydroperoxide absorbance; also: potency is read from the fitted curve at half-maximal effect; % is scaled to controls: 0 for no effect and ±100 for the full control effect
# Target sequence (P18054 whole entry, looked up): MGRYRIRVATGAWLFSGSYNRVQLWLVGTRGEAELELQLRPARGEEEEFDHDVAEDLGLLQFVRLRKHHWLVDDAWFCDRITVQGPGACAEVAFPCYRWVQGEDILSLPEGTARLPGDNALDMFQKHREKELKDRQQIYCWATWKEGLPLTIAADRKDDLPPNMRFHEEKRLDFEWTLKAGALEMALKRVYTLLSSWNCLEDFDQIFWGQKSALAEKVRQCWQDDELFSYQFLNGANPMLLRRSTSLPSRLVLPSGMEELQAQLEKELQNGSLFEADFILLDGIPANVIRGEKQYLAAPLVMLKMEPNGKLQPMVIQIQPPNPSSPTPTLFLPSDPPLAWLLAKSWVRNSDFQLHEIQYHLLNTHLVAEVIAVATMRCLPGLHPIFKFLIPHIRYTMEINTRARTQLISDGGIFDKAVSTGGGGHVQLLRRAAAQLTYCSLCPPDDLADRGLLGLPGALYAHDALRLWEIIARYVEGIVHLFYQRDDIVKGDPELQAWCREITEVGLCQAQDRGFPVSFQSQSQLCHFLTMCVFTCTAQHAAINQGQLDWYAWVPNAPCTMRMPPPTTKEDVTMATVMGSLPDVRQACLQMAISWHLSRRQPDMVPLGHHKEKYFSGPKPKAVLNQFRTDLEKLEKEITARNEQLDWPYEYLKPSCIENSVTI
#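 Purified human 12hLO at 150 nM in 25 mM Hepes, 0.01% Triton X-100, pH 7.0, preincubated 15 min at room temperature with compound. Reaction started with 40 uM arachidonic acid, 30 min at room temperature. Hydroperoxide measured by Fe-xylenol orange, 573/405 nm absorbance ratio.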
# LDHA inh: blocks human lactate dehydrogenase A | P00338 | purified LDHA, NADH/diaphorase-resazurin fluorescence; stronger effect = lower value | activity change, % (values are at about 110 or 230 µM) | hit rate 0.15% among 480,000 | AID 1347041; in the data active = activity change below about -30%; inconclusive = mostly about -25% to -30%;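 also: plate controls were DMSO wells for no effect and wells without enzyme for full effect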
#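 Remaining NADH was detected by diaphorase (0.133 mg/mL) converting 37 µM resazurin to fluorescent resorufin, read at 0 and 20 minutes. The preceding 5-minute room-temperature reaction used 2 nM LDHA, 0.2 mM sodium pyruvate and 0.06 mM NADH at pH 7.4.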
# IDH1 R132H inh: blocks human mutant IDH1 R132H enzyme. O75874. IDH1-R132H enzyme, NADPH consumption, diaphorase/resazurin fluorescence. Potency, µM (top dose mostly 76.6 µM), for the others: at the highest dose activity change, negative = inhibition, hits mostly inhibitors. hit rate 0.093% among 390,000; also: potency is read from the fitted curve at half-maximal effect; % is scaled to controls: 0 for no effect and ±100 for the full control effect; nearly all actives have a fitted effect of over 65% in size
#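 IDH1-R132H (0.5 ug/mL dispensed) in pH 7.5 Tris buffer was preincubated 30 min with compound, then given a substrate mix of 0.016 mM NADPH and 2 mM alpha-KG for 80 min at room temperature; remaining NADPH was read by diaphorase/resazurin fluorescence.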
# Nrf2 block: blocks Nrf2 signaling; hit rate 2.1% among 360,000; A549 ARE-Fluc reporter, luciferase luminescence, 18-24 h; Potency, µM (titrated, usually from 46 µM), for inactives: at the top dose activity change, negative = inhibition, most hits filed as inhibitors; also: potency is read from the fitted curve at half-maximal effect; % is scaled to controls: 0 for no effect and ±100 for the full control effect; nearly all actives have a fitted effect of over 60% in size
#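 In this cell-based qHTS, ARE-driven firefly luciferase in A549 cells reports Nrf2 activity; the luminescent signal after BugLite lysis is the measured value, with a prior CellTiter-Fluor read for cell health.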
# Nrf2 ARE act: Nrf2 pathway activation. hit rate 0.31% among 410,000. Potency, µM (series often up to 46.1 µM), for inactives: at the highest dose activation, actives largely listed as activators. AREc32 ARE-luciferase reporter (MCF7-derived line), luminescence, 24 h; also: potency is read from the fitted curve at half-maximal effect; % of control where 0% means no effect; nearly all actives have a fitted effect of over 65% in size
#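 Each well held 1000 AREc32 cells, which were incubated with compound for 24 hr at 37 deg C after overnight attachment, and ARE reporter activity was quantified by firefly luciferase luminescence.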
# A549 viability: A549 cytotoxicity, counter-screen for Nrf2 inhibitors. A549 ARE-Fluc cells, CellTiter-Fluor viability, 18-24 h. Potency, µM (titrated, usually from 46 µM), without a hit: at the top dose activity change, negative = cytotoxicity, most hits filed as inhibitors. hit rate 0.16% among 390,000. AID 504648; also: potency is read from the fitted curve at half-maximal effect; % is scaled to controls: 0 for no effect and ±100 for the full control effect
#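 A549 ARE_Fluc cells in 5% FBS OPTI-MEM were exposed to compounds in concentration-response for 18-24 h at 37 deg C. Viability was read by CellTiter-Fluor fluorescence (Ex 405/Em 525) after 30 min, before the luciferase read.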
# Starred values were filed as active, the others as inactive; i = inactive; ? = inconclusive; nt = not tested or not shown; ! = repeats disagree; [ ] = remark or other dose. Hits are enriched below; roughly 2.7% of the tested compounds scored in any of these assays. Unless noted, calls follow the shape of the dose curve; as a rule, active = well fitted curve in the direction sought with a large enough effect; inconclusive = small, poorly fitted or top-dose-only effect, or another doubt; inactive = no such curve, though single readings can be large; an effect the other way counts as inactive or inconclusive.
SMILES,12-LOX inh,LDHA inh,IDH1 R132H inh,Nrf2 block,Nrf2 ARE act,A549 viability
S=c1[nH]nc(-c2ccc(Cl)cc2)n1-c1ccc2c(c1)OCCO2,?,-4,0%,6%,2%,-2%
O=C(O)CCC(NC(=O)C(c1ccccc1)c1ccccc1)C(=O)O (stereo not given),?,14,nt,nt,nt,nt
COc1ccc(C(=O)CNc2ccccc2CO)cc1,0%,-9,3%,?,5%,-7%
O=C1c2cc(N3CCOCC3)nc(-c3ccc(F)cc3)c2CN1CC1CC1,32µM*,nt,nt,nt,nt,nt
CCc1nnc(NS(=O)(=O)c2ccc(N/C=C(\C=O)c3nc4cc(Cl)ccc4o3)cc2)s1,8.9µM*,-7,-1%,?,?,1%
Cc1cccc(C)c1-n1c(SCC(=O)N2CC(=O)Nc3ccccc32)nc2ccccc2c1=O,-9%,-3,?,23µM*,-1%[9.22 µM],-16%
c1ccc2c(-c3csc(NC4CC4)n3)c[nH]c2c1,-50%,24,nt,nt,nt,nt
CC1(C)C2CC=C(/C=N/NC(=S)NC3CCCCC3)C1C2 (stereo not given),?,1,nt,nt,nt,nt
COc1ccc(C(=O)Oc2ccc(/C=N/Nc3ccc(Cl)c(C(=O)O)c3)cc2OC)cc1,?,-4,7%,13%,-1%,-5%
COc1ccc(Br)cc1CN(C)C(=O)C1=CC=CN2CCS(=O)(=O)N=C12,?,-10,0%,16µM*,0%,-11%
Cc1ccc(NC(=O)c2cc(-c3ccc[nH]3)n[nH]2)cc1F,10µM*,nt,nt,nt,nt,nt
CC(C)CNC(=S)N1CCN(c2nc(-c3ccc(Cl)cc3)cs2)CC1,0%,-9,0%,18µM*,3%,-2%
Cc1ccc(C(=O)O)cc1NC(=S)NC(=O)c1ccc(-c2ccccc2)cc1,8.9µM*,?,-2%,?,2%,4%
Cc1cc(CN2CCN(Cc3nc(C(C)C)no3)CC2)on1,16%,-2,nt,nt,nt,nt
CC(=O)Nc1ccc(NS(=O)(=O)c2ccc3c(c2)CC(C)N3C(=O)C2CCC2)cc1 (stereo not given),?,-3,7%,19%,1%,-2%
Cc1cc(N2C(=O)CC(N3CCN(c4ccc(C(=O)c5cccs5)cc4)CC3)C2=O)no1 (stereo not given),32µM*,-2,6%,nt,0%,-2%
ClC(=C\c1ccccc1)/C=N/N1CCN(Cc2ccccc2)CC1,1%,-13,nt,nt,nt,nt
S=c1[nH]c(-c2ccccc2)cn1/N=C/c1cccnc1,?,1,-4%,9%,4%,-3%
CCC(=O)NC(=S)Nc1ccc2oc(-c3ccc(OC)cc3)nc2c1,-7%,-12,-5%,?,2%,-5%
c1ccc(-c2noc(-c3cccnc3)n2)cc1,6%,-14,1%,?,3.2µM*,0%
Cc1ccc(C2=NOC(=O)/C2=C\c2ccccc2)cc1,?,-19,-17%,2%,0%,-5%
CN(C)c1cccc(C(=O)N2CCC3(CC2)NC(=O)N(c2cccc(F)c2)N3)c1,2.2µM*,nt,nt,nt,nt,nt
Cc1ccc(OCCn2c(C3CC(=O)N(Cc4ccc(F)cc4)C3)nc3ccccc32)c(C)c1 (stereo not given),-20%,8,4%,23µM*,-4%,-1%
O=C1Nc2cc(C(=O)NCCN3CCCCCC3)ccc2S/C1=C/c1ccccc1F,28µM*,-2,-6%,nt,-5%,nt
CCOC(=O)C1=C(C)N=C2SCC(=O)N2C1c1ccc(OC)cc1OC (stereo not given),0%,-3,nt,nt,nt,nt
SMILES,12-LOX inh,LDHA inh,IDH1 R132H inh,Nrf2 block,Nrf2 ARE act,A549 viability
COc1ccc(-c2noc(CC3CCN(C(=O)c4ccc(OC)nc4)CC3)n2)cc1,13%,nt,nt,nt,nt,nt
Cc1c(OCCC(C)C)ccc2c(C(F)(F)F)cc(=O)oc12,-1%,6,nt,nt,nt,nt
CC1CCCCC1NC(=S)NC(=O)c1cccs1 (stereo not given),14µM*,-1,7%,26%,10%,18%
Cc1c(C)n2c3c(=O)[nH]c(=O)n(C)c3nc2n1CCNc1ccc(Cl)cc1,?,-3,nt,nt,nt,nt
O=C(NCc1ccccc1)c1cc2cc(Br)ccc2[nH]1,?,-5,nt,nt,nt,nt
COC(=O)c1ccc(Cl)cc1N(Cc1c(F)cccc1Cl)S(C)(=O)=O,166%,2,1%,18µM*,0%,?
COc1ccc(S(=O)(=O)Nc2cc(C(=O)NC3CCCCCC3)ccc2N2CCOCC2)cc1,nt,1,3%,18µM*,3%,1%[1.84 µM]
Cn1cnc2c1c(=O)n(Cc1cccc(Cl)c1)c(=O)n2C,9%,-32*!,-3%,-8%,-1%,0%
CCN(CC)S(=O)(=O)c1cc(C(=O)Nc2cc3c(cc2C#N)OCO3)ccc1OC,3%,2,nt,nt,nt,nt
O=C1NC(=O)/C(=C\c2ccc(O)cc2O)S1,40µM*,10,-2%,-6%,0%,-3%
Cc1ccc(NNC(=S)Nc2ccc(C(C)C)cc2)c(C)c1,35µM*,1,2%,?,5%,1%
Cc1cc(C)cc(NC(=O)C2CCN(S(=O)(=O)c3ccc4c(c3)NC(=O)C(C)S4)CC2)c1 (stereo not given),-1%,-3,-1%,-16%,1%,-16%
Cc1cccc(OCC(=O)Nc2ccc3c(c2)nc(CN2CCCCC2)n3C)c1,?,8,1%,?,-1%,13%
Cc1ccccc1C(=O)N1CCN(c2oc(-c3ccco3)nc2C#N)CC1,?,-1,nt,nt,nt,nt
CC1CCCCC1NC(=S)Nc1ccc(SC(F)F)cc1 (stereo not given),32µM*,1,1%,-106%,6%,?
CCCc1cc(C(=O)Nc2ccc(C(=O)c3ccccc3)cc2)n(C)n1,-6%,0,8%,21µM*,-1%,?
COc1ccc(C(=O)Nc2ccccn2)cc1S(=O)(=O)N1CCOCC1,i,-9,4%,13%,14%,1%
CCc1nc2ccccc2c(C(=O)OCC(=O)NC(C)(C)C)c1C,-24%,-4,nt,nt,nt,nt
